# Experimental data published in the supplement of paper PMC3334620.
# In all, about 33,000 sequences were measured (“E-score (-0.5 to 0.5)”: median about -0.04, highest 2% from about 0.36 on). The entries come from a sample that favours the highest values as a whole.
# Target: T1, Hmlalpha2 (UniProt P0CY09)
# T1 sequence: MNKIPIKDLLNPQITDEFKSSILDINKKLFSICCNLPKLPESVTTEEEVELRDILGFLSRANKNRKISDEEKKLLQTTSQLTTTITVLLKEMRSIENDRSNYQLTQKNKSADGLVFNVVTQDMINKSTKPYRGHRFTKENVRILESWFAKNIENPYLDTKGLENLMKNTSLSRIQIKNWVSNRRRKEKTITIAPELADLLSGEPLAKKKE
# Assay: PBM E-score (8-mer binding enrichment) (E-score (-0.5 to 0.5)); higher = stronger / more preferred TF binding
# Conditions: protein concentration: 200 nM; construct: GST-full length
# Procedure, shortened: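 Using PURExpress in vitro transcription/translation, GST-tagged yeast transcription factors were made in full-length or DNA-binding-domain form. These were applied at about 100-200 nM to double-stranded universal all-10-mer Agilent arrays, and bound protein was detected with fluorescent anti-GST. Scans were normalised with masliner before the Universal PBM Analysis Suite assigned E-scores to ungapped eight-base words pooled with their reverse complements.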
row,Sequence,PBM E-score
1,ATATTGGG,-0.261
2,AAGGGCCT,-0.136
3,GCGCATGA,-0.252
4,GTGTGTAA,0.465
5,GCCAGGAC,-0.269
6,CCATGAGG,-0.313
7,CAAACACG,0.314
8,TCCTGCAA,-0.15
9,TATAAACA,0.358
10,AAGACACG,0.373
11,CTGTGTAA,0.483
12,CATACATC,0.253
13,ATACAACA,0.355
14,ATGTCAAG,0.305
15,TGTAACAA,0.384
16,ATGCGTTC,0.122
17,GTTTACAA,0.425
18,GGCCATGA,-0.217
19,ACACGACG,0.42
20,ATACGCCA,-0.109
21,TACACGTA,0.428
22,GCGTTAAC,0.379

row,Sequence,PBM E-score
1,AATCTGAA,0.102
2,AATATGTA,0.386
3,GTTGCGAA,0.0227
4,TAAACTTA,0.228
5,GGTGCTCA,-0.179
6,CCTTTACC,-0.204
7,AGGTACAC,0.0905
8,AAATACTT,0.208
9,TATCTAAA,0.141
10,CGTGTCAG,0.273
11,TAATTACA,0.462
12,AGTCTCTC,-0.306
13,ATTATGTG,0.17
14,AGGTATGG,-0.317
15,CACCATGC,-0.0851
16,ACATGATC,0.426
17,GCTGAAGC,-0.14
18,ACGTAATA,0.431
19,AACACGAT,0.439
20,AAATGTAC,0.236
21,CTTGAGGA,-0.227
22,TCTTGTAA,0.439

row,Sequence,PBM E-score
1,GCGCGTGA,0.134
2,ATTGTAAG,0.0623
3,AAGTTAAT,0.187
4,CAACATGG,0.403
5,CACACAAG,0.248
6,ACATGTAG,0.459
7,ACTCTGTA,0.204
8,AGCAAACG,-0.0759
9,GACTCTGA,-0.12
10,ACTCGGGG,-0.134
11,CAGCATTA,0.109
12,ATAAACAA,0.323
13,CATCAACA,0.297
14,CCAACACA,0.248
15,ACATGTCT,0.305
16,CCTATGTC,0.0957
17,TCTACACA,0.445
18,AGCCCTGA,-0.0785
19,CGAAACCC,-0.121
20,ATCTACTA,0.193
21,CCGTTGTC,0.0589
22,GGCATGCA,0.128

row,Sequence,PBM E-score
1,ATCATGCA,-0.0495
2,GTAATGTA,0.413
3,AAACATCT,0.202
4,ATTTACAC,0.479
5,ACACAACC,0.305
6,ACTCCACA,0.0494
7,CCATAACA,0.333
8,AAATATTA,0.317
9,TGTACACA,0.418
10,GATACACA,0.214
11,GAGTAGAA,0.147
12,AAACATAA,0.348
13,GCAAGCTA,0.0155
14,AAGTGCTG,0.107
15,GCTGTATA,0.153
16,CCCTTTAG,-0.261
17,CTTACTCA,-0.0475
18,CACTGCGA,-0.0249
19,GCAACATA,0.219
20,TCACATCA,0.00787
21,CCGTATAC,0.0388
22,CACTACTA,0.00081

row,Sequence,PBM E-score
1,GACGGTCA,-0.196
2,AACCTCTC,-0.275
3,CATGTCAC,0.245
4,GACAACAC,0.319
5,CCGGGAAG,-0.179
6,CTTGTGTA,0.41
7,GGGTGTAA,0.342
8,GTGACACA,0.142
9,AAGGGTGC,-0.233
10,CCCTTATC,-0.0289
11,ATACACAT,0.399
12,CTCTACAG,0.0676
13,AGGGGAGG,-0.299
14,CGTGTTCA,0.369
15,ACTTGTGA,0.148
16,AAATTTAG,0.0397
17,CGTTGTAC,0.278
18,ATGCGTAG,0.214
19,ACATGAAT,0.371
20,GTGTAGAA,0.445
21,CTCATGTA,0.454
22,ACCATCGT,-0.151
